Nine compounds from PubChem BioAssay (NCI) can be followed below.

The panel holds about 79,000 compounds, 15% with a hit somewhere; the sample as a whole holds those more often. Values without a mark were called inactive. Activity calls are given as the source filed them. No stated cut-off is given here; in the data, active means growth inhibition above about 70%; inactive means the rest.

Assay [1] can be described thus: NCI Yeast Anticancer Drug Screen. Data for the rad50 strain (AID 155).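 Further: 0% = growth of vehicle-only cultures of the same strain.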 Particulars: S. cerevisiae rad50 strain growth inhibition, active compounds read high. The method in brief:
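Relative growth inhibition (compound vs vehicle) was measured in yeast with a defined repair-gene alteration.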

The nature of assay [2]: NCI Yeast Anticancer Drug Screen. Data for the mec2-1 strain (AID 157). As to conditions: S. cerevisiae mec2-1 strain, active compounds read high. The method in brief: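 Yeast mec2-1 mutant treated with compound. Readout: growth inhibition vs vehicle controls.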
Assay [3] in a line: NCI Yeast Anticancer Drug Screen. Data for the sgs1 mgt1 strain (AID 161).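 Further: 0% = growth of cultures given vehicle only.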 As to conditions: S. cerevisiae sgs1 mgt1 strain, active compounds read high. Put shortly: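 Mutant yeast exposed to compound; growth scored against vehicle-only wells.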
Assay [4] is described as follows: NCI Yeast Anticancer Drug Screen. Data for the cln2 rad14 strain (AID 165).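 Further: 0% = growth equal to vehicle treated cultures.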 Particulars: S. cerevisiae cln2 rad14 strain, active compounds read high. Put shortly: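 cln2 rad14 yeast strain; compound exposure; growth inhibition read vs vehicle controls.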
Assay [5] in a line: NCI Yeast Anticancer Drug Screen. Data for the bub3 strain (AID 167). As to conditions: S. cerevisiae bub3 mutant strain, active compounds read high. The method in brief: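 Screening used yeast with an engineered genetic alteration affecting cell cycle control. Compound-exposed cultures were compared with vehicle cultures, and reduced growth was taken as inhibition.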
The nature of assay [6]: NCI Yeast Anticancer Drug Screen. Data for the mlh1 rad18 strain (AID 175). As to conditions: S. cerevisiae mlh1 rad18 strain growth inhibition, active compounds read high. The method in brief:
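Yeast w/ defined DNA-repair lesions; compound exposure; growth vs vehicle controls → % inhibition.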

The mark [7] stands for this setting: at 5.0 µM (retest, dose inferred, filed as 0.5).
The mark [8] stands for this setting: at 50.0 µM (retest, dose inferred, filed as 5.0).

As for `COc1ccc(OC)c(C[P+](c2ccccc2)(c2ccccc2)c2ccccc2)c1`, the growth inhibition in assay [1] (setting [7]) is 97% (active); in assay [1] (setting [8]) it was 96% (active); in assay [1] (at 50.0 µM), 98.7% (active); in assay [2] (setting [7]), 97% (active); in assay [2] (setting [8]), 99% (active); in assay [2] (at 50.0 µM), 98.9% (active). For the same compound, the growth inhibition was 97% (active) in assay [3] (setting [7]); 99% (active) in assay [3] (setting [8]); 98.5% (active) in assay [3] (at 50.0 µM); 92% (active) in assay [4] (setting [7]); 99% (active) in assay [4] (setting [8]); 98.8% (active) in assay [4] (at 50.0 µM). Moreover, the growth inhibition in assay [5] (setting [7]) was 96% (active); in assay [5] (setting [8]), 99% (active); in assay [5] (at 50.0 µM), 99% (active); in assay [6] (setting [7]), 98% (active); in assay [6] (setting [8]), 99% (active); in assay [6] (at 50.0 µM), 99% (active).

For `O=P(O)(CN1CCN(CP(=O)(O)c2ccccc2)CCN(CP(=O)(O)c2ccccc2)CC1)c1ccccc1`, the growth inhibition in assay [1] (setting [7]) is 17%; in assay [1] (setting [8]), 65%; in assay [1] (at 50.0 µM), 86.7% (active); in assay [2] (setting [7]), 4%; in assay [2] (setting [8]), 61%; in assay [2] (at 50.0 µM) it was 81.8% (active). Besides, the growth inhibition in assay [3] (setting [7]) was 11%; in assay [3] (setting [8]), 51%; in assay [3] (at 50.0 µM) it was 85% (active); in assay [4] (setting [7]), 12%; in assay [4] (setting [8]), 58%; in assay [4] (at 50.0 µM), 60%. In addition, the growth inhibition is 30% in assay [5] (setting [7]); 72% (active) in assay [5] (setting [8]); 88.3% (active) in assay [5] (at 50.0 µM); 22% in assay [6] (setting [7]); 53% in assay [6] (setting [8]); 80.3% (active) in assay [6] (at 50.0 µM).

In the case of `O=C(c1ccccc1)N1CCN(c2cccc(Cl)c2)CC1`, the growth inhibition in assay [1] (setting [7]) was 0%; in assay [1] (setting [8]) it was 2%; in assay [1] (at 50.0 µM), 29.2%; in assay [2] (setting [7]), 0%; in assay [2] (setting [8]), 2%; in assay [2] (at 50.0 µM) it was 0.45%. Also, the growth inhibition is -2% in assay [3] (setting [7]); 8% in assay [3] (setting [8]); 12.7% in assay [3] (at 50.0 µM); -1% in assay [4] (setting [7]); 10% in assay [4] (setting [8]); -26.1% in assay [4] (at 50.0 µM). Also, the growth inhibition in assay [5] (setting [7]) is 9%; in assay [5] (setting [8]), 93% (active); in assay [5] (at 50.0 µM), 77.4% (active); in assay [6] (setting [7]) it was 1%; in assay [6] (setting [8]), 12%; in assay [6] (at 50.0 µM), 16.3%.

For the compound `NCCNC[Si](c1ccccc1)(c1ccccc1)c1ccccc1`, the growth inhibition in assay [1] (setting [7]) was -13%; in assay [1] (setting [8]) it was 92% (active); in assay [1] (at 50.0 µM), 7.6%; in assay [2] (setting [7]), -3%; in assay [2] (setting [8]) it was 92% (active); in assay [2] (at 50.0 µM), -21.4%. Further, the growth inhibition is -10% in assay [3] (setting [7]); 84% (active) in assay [3] (setting [8]); 8.2% in assay [3] (at 50.0 µM); -4% in assay [4] (setting [7]); 96% (active) in assay [4] (setting [8]); 5.3% in assay [4] (at 50.0 µM). In addition, the growth inhibition in assay [5] (setting [7]) is -10%; in assay [5] (setting [8]) it was 94% (active); in assay [5] (at 50.0 µM) it was 17.6%; in assay [6] (setting [7]) it was -12%; in assay [6] (setting [8]) it was 87% (active); in assay [6] (at 50.0 µM) it was 11.4%.

In the case of `c1c[n+](CCC2CCCCC2)ccn1`, the growth inhibition is -15% in assay [1] (setting [7]); 6% in assay [1] (setting [8]); 89% (active) in assay [1] (at 50.0 µM); -14% in assay [2] (setting [7]); -23% in assay [2] (setting [8]); 97% (active) in assay [2] (at 50.0 µM). Besides, the growth inhibition in assay [3] (setting [7]) is -33%; in assay [3] (setting [8]), -21%; in assay [3] (at 50.0 µM), 94.3% (active); in assay [4] (setting [7]), -26%; in assay [4] (setting [8]), 10%; in assay [4] (at 50.0 µM) it was 73.1% (active). The growth inhibition was -6% in assay [5] (setting [7]); 28% in assay [5] (setting [8]); 63.7% in assay [5] (at 50.0 µM); -28% in assay [6] (setting [7]); 3% in assay [6] (setting [8]); 69.5% in assay [6] (at 50.0 µM).

On to `CCCCCCCCCCOC(=O)c1cc[n+](C)cc1`, for which the growth inhibition in assay [1] (setting [7]) is -4%; in assay [1] (setting [8]), -5%; in assay [1] (at 50.0 µM) it was 13.8%; in assay [2] (setting [7]), 7%; in assay [2] (setting [8]) it was 6%; in assay [2] (at 50.0 µM) it was 9.5%. Besides, the growth inhibition in assay [3] (setting [7]) was -5%; in assay [3] (setting [8]), 0%; in assay [3] (at 50.0 µM), -1.75%; in assay [4] (setting [7]), -3%; in assay [4] (setting [8]) it was -4%; in assay [4] (at 50.0 µM) it was 46.1%. The growth inhibition in assay [5] (setting [7]) was -5%; in assay [5] (setting [8]) it was -6%; in assay [5] (at 50.0 µM), -0.65%; in assay [6] (setting [7]), -2%; in assay [6] (setting [8]), -1%; in assay [6] (at 50.0 µM), -18.9%.

With `Cc1nnc(NS(=O)(=O)c2ccc(N=Nc3cc(N=Nc4ccc(S(=O)(=O)Nc5nnc(C)s5)cc4)c4c(NC(=O)C(Cl)Cl)cccc4c3OC(=O)C(Cl)Cl)cc2)s1` (tested in a mixture with another compound), the growth inhibition in assay [1] (setting [7]) is 90% (active); in assay [1] (setting [8]), -11%; in assay [1] (at 50.0 µM), 51.8%; in assay [2] (setting [7]), 92% (active); in assay [2] (setting [8]), 24%; in assay [2] (at 50.0 µM) it was 53.6%. Besides, the growth inhibition is 89% (active) in assay [3] (setting [7]); -9% in assay [3] (setting [8]); 69.5% in assay [3] (at 50.0 µM); 90% (active) in assay [4] (setting [7]); 6% in assay [4] (setting [8]); 65.8% in assay [4] (at 50.0 µM). For the same compound, the growth inhibition in assay [5] (setting [7]) is 91% (active); in assay [5] (setting [8]), -3%; in assay [5] (at 50.0 µM) it was 58.2%; in assay [6] (setting [7]) it was 80% (active); in assay [6] (setting [8]), -44%; in assay [6] (at 50.0 µM), 79.5% (active).

As to `CCOC(=O)C1=C(N)N(S(=O)(=O)c2ccc(C)cc2)CCC(C(=O)OC)=C1`, the growth inhibition in assay [1] (setting [7]) is 3%; in assay [1] (setting [8]) it was -4%; in assay [1] (at 50.0 µM), 30.4%; in assay [2] (setting [7]) it was 0%; in assay [2] (setting [8]) it was 0%; in assay [2] (at 50.0 µM), 31.9%. Besides, the growth inhibition in assay [3] (setting [7]) is 5%; in assay [3] (setting [8]), -1%; in assay [3] (at 50.0 µM), 82% (active); in assay [4] (setting [7]) it was 5%; in assay [4] (setting [8]) it was -6%; in assay [4] (at 50.0 µM), -3.15%. Also, the growth inhibition in assay [5] (setting [7]) is 1%; in assay [5] (setting [8]) it was -4%; in assay [5] (at 50.0 µM) it was 26.2%; in assay [6] (setting [7]), -2%; in assay [6] (setting [8]) it was -3%; in assay [6] (at 50.0 µM), 56.1%.

Consider `Oc1ccc(C(O)(c2ccccc2)c2ccccc2)c2ccccc12`, for which the growth inhibition in assay [1] (setting [7]) was 45%; in assay [1] (setting [8]), 94% (active); in assay [1] (at 50.0 µM), 98.2% (active); in assay [2] (setting [7]), 12%; in assay [2] (setting [8]), 98% (active); in assay [2] (at 50.0 µM), 97.9% (active). Further, the growth inhibition was 59% in assay [3] (setting [7]); 93% (active) in assay [3] (setting [8]); 98.5% (active) in assay [3] (at 50.0 µM); 28% in assay [4] (setting [7]); 67% in assay [4] (setting [8]); 97.2% (active) in assay [4] (at 50.0 µM). The growth inhibition in assay [5] (setting [7]) was 7%; in assay [5] (setting [8]), 43%; in assay [5] (at 50.0 µM), 98% (active); in assay [6] (setting [7]), 20%; in assay [6] (setting [8]), 96% (active); in assay [6] (at 50.0 µM) it was 97.5% (active).
